40 compounds from PubChem BioAssay (EPA / NIEHS) can be followed below.

Calls of active or inactive are those of the source. Rule for the calls: active = hit-call score of the fitted dose curve at least 0.9, where 1 is the maximum; inactive = score below 0.9.

Sequence of Aryl hydrocarbon receptor (Homo sapiens) (P35869 whole entry, looked up): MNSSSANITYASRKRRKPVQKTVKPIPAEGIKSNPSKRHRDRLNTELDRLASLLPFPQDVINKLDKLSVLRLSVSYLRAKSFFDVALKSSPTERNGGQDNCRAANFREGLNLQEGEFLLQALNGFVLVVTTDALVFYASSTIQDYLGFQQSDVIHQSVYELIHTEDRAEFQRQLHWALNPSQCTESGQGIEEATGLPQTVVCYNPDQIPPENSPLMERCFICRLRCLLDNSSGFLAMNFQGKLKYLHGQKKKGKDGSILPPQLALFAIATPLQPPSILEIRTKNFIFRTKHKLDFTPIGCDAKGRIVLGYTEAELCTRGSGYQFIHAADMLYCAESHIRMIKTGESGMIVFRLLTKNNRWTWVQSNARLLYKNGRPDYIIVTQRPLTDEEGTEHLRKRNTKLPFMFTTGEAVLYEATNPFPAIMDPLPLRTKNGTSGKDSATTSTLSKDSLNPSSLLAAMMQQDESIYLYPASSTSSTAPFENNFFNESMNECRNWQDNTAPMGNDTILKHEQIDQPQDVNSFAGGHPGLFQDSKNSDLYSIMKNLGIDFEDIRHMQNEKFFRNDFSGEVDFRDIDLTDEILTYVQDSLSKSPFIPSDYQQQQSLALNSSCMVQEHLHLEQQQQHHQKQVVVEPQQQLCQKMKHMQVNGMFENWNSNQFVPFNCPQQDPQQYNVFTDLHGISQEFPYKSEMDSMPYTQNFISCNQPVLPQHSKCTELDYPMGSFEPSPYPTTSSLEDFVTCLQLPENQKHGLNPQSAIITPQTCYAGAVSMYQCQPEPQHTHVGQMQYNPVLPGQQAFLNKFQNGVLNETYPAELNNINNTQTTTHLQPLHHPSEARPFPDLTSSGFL

The test addresses Aryl hydrocarbon receptor (Homo sapiens) (UniProt P35869). Description: ATG_Ahr_CIS: Attagene CIS-FACTORIAL HepG2 Assay for human Aryl Hydrocarbon Receptor (Ahr) (AID 2282930). The settings on record: HepG2 AhR cis-factorial reporter transcription; actives raise or lower the signal. The procedure:
ATG_CIS is a cell-based, multiplexed-readout assay that uses HepG2, a human liver cell line, with measurements taken at 24 hours after chemical dosing in a 24-well plate.ATG_Ahr_CIS is one of 52 assay component(s) measured or calculated from the ATG_CIS assay. It is designed to make measurements of mRNA induction, a form of inducible reporter, as detected with fluorescence intensity signals by Reverse transcription polymerase chain reaction (RT-PCR) and Capillary electrophoresis technology.Data from the assay component ATG_Ahr_CIS was analyzed into 1 assay endpoint. This assay endpoint, ATG_Ahr_CIS, was analyzed with bidirectional fitting relative to DMSO as the negative control and baseline of activity. Using a type of inducible reporter, measures of mRNA for gain or loss-of-signal activity can be used to understand the reporter gene at the transcription factor-level as they relate to the gene AHR. Furthermore, this assay endpoint can be referred to as a primary readout, because this assay has produced multiple assay endpoints where this one serves a reporter gene function. To generalize the intended target to other relatable targets, this assay endpoint is annotated to the dna binding intended target family, where the subfamily is basic helix-loop-helix protein.
Human liver HepG2 cells are transiently transfected with multiple reporter transcription units (MRTUs) in 6-well plates using FuGene 6 reagent (Roche; 3 ml FuGene/1 mg DNA). The MRTU constructs are regulated by a cis-regulating element (promoter). […] A major difference between the CIS and TRANS system is that in CIS activities of endogenous TFs are measured, whereas the TRANS assay evaluates changes in activities of exogenous, chimeric NR-Gal4 proteins. […] At the end of 24 hour incubation, total RNA was isolated using TriZol reagent (Invitrogen). The isolated RNA is then reverse-transcribed using oligo(dT) primer and Mo-MLV reverse transcriptase (Invitrogen) with DNAse I (Ambion) treatment for 30 min. The one-tenth of the produced cDNA was amplified by PCR using Taq DNA polymerase (Invitrogen) and two reporter sequence-specific primers. The PCR products were fluorescently labeled by primer extension with 6-arboxyfluorescein (6-FAM) 5'-labeled reporter sequence-specific primer (2 min at 95 C, 20 s at 68 C and 10 min at 72 C) and these products were digested with 5U of HpaI (New England Biolabs) for 2h at 37 C. […] The raw capillary electrophoresis data was processed using Attagraph software (Attagene).
As to `CCCC(=O)OCC(COC(=O)CCC)OC(=O)CCC`, the compound was classed as inactive. For `OCC(F)(F)C(F)(F)C(F)(F)C(F)(F)C(F)(F)C(F)(F)CO`, the call was inactive. Still for that read-out and setting: the value for `CCCCCCCC/C=C\CCCCCCCC(=O)N(C)CC(=O)O` was “inactive”; that for `CCC(C)CO` (stereo not given) was “inactive”; that for `CCc1cccc(C)c1N(C(=O)C(=O)O)C(C)COC` (stereo not given) was “inactive”.

On to `CCN(CC)c1ccc(C=O)cc1`, for which the result was inactive. Still for that read-out and setting: the value for `NCC(F)(F)C(F)(F)C(F)(F)C(F)(F)C(F)(F)C(F)(F)C(F)(F)C(F)(F)F` was “inactive”.

For the compound `CCc1cc(Cc2cc(CC)c(N)c(CC)c2)cc(CC)c1N`, the outcome was inactive. For `CC(C)(C)c1cc(Cc2cc(C(C)(C)C)c(O)c(C(C)(C)C)c2)cc(C(C)(C)C)c1O`, the result was inactive. `CCCCCC/C=C/CCCCCCCC(=O)O`: the result was inactive. Same read-out and setting: the entry for `NC(=O)C(F)(F)C(F)(F)C(F)(F)C(F)F` is “inactive”. On the same count and under the same terms, the value for `CCN=c1cc2oc3cc(NCC)c(C)cc3c(-c3ccccc3C(=O)OCC)c-2cc1C` was “inactive”; that for `CC(C)(C)c1cc(CCC(=O)NCCCCCCNC(=O)CCc2cc(C(C)(C)C)c(O)c(C(C)(C)C)c2)cc(C(C)(C)C)c1O` was “inactive”. Still for that read-out and setting: the value for `Cc1cc(O)c(C(C)(C)C)cc1C(C)(C)C` was “inactive”. On to `CSc1ccc(O)cc1C`, for which the compound was called inactive. As to `OCCCCC(F)(F)C(F)(F)C(F)(F)C(F)(F)F`, the compound was called inactive.

Regarding `CCOC(=O)CC(=O)C(F)(F)C(F)(F)F`, the outcome was inactive. Same read-out and setting: the entry for `Cc1ccc([N+](=O)[O-])c(C)c1` is “inactive”; for `CCOC(=O)C1CC(=O)C(=C(O)C2CC2)C(=O)C1` (stereo not given) it is “inactive”. The term AC50 denotes the concentration giving half of the maximal activity seen. For `N#Cc1ccccc1O`, the AC50 is 10.8 µM (active). Consider `O=C(Cl)C(F)(F)C(F)(F)C(F)(F)C(F)(F)C(F)(F)C(F)(F)C(F)(F)F`, for which the call was inactive. Regarding `CC(C)CC=C(C=O)c1ccccc1`, the call was inactive.

In the case of `CCCCOC(=O)C(C)O` (stereo not given), the call was inactive. `CC(C)Nc1ccc(NC(C)C)c2c1C(=O)c1ccccc1C2=O`: the concentration at half-maximal activity (AC50) is 3.35 µM (active). As to `CC(C)CCCC(C)CCO` (stereo not given), the result was inactive. Turning to `Brc1nc2ccccc2s1`, the concentration at half-maximal activity (AC50) is 2.56 µM (active). As for `CCOCN(C(=O)CS(=O)(=O)O)c1c(C)cccc1CC`, the call was inactive. Take `O=C(O)C(F)(F)C(F)(F)C(F)(F)C(=O)O`: the compound was called inactive. Still for that read-out and setting: the value for `NC(=O)C(F)(F)C(F)(F)C(F)(F)C(F)(F)C(F)(F)C(F)(F)C(F)(F)F` was “inactive”; that for `O=S(=O)(OCC(F)(F)F)C(F)(F)C(F)(F)C(F)(F)C(F)(F)F` was “inactive”. The same measure, in the same setting: the entry for `O=S(=O)(O)CCC(F)(F)C(F)(F)C(F)(F)C(F)(F)C(F)(F)C(F)(F)C(F)(F)C(F)(F)F` is “inactive”; for `O=C(O)C(F)(F)OC(F)(F)C(F)(F)OC(F)(F)C(F)(F)OC(F)(F)F` it is “inactive”. With `O=C1c2c(O)ccc(Nc3ccc(CCO)cc3)c2C(=O)c2c([N+](=O)[O-])ccc(O)c21`, the concentration at half-maximal activity (AC50) was 0.896 µM (active). For `OCC(F)(F)C(F)(F)C(F)(F)CO`, the call was inactive. Regarding `O=c1[nH]cccc1O`, the compound was called inactive.

Regarding `CCN(CC)c1ccc2c(c1)Oc1cc(N(CC)CC)ccc1C21OC(=O)c2ccccc21`, the AC50 was 7.41 µM (active). As for `Nc1cccnc1N`, the AC50 is 27.4 µM (active). On to `COCCC(=O)OC`, for which the outcome was inactive. For `OCCCCl`, the result was inactive. With `O=C(O)CCC(F)(F)C(F)(F)C(F)(F)F`, the result was inactive.
